tim10-1 inh = growth inhibitors of tim10-1 mutant yeast, primary screen, luminescence, uHTS; actives 2.2% (n = 330,000); S. cerevisiae tim10-1 ts strain growth, BacTiter-Glo, 24 h; inhibition, % at 20 µM;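 active means inhibition of at least 40%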;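 further: mutant grown at 25 °C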
TIM10 inh = growth inhibitors of isogenic TIM10 control yeast, primary screen, counter-screen for tim10-1 yeast inhibitor project, luminescence, uHTS; S. cerevisiae TIM10 strain growth, BacTiter-Glo luminescence, 24 h; inhibition, % at 10 µM; actives 1.4% (n = 330,000); AID 463195, 2010;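 active means inhibition of 40% or more at the single tested concentration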;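 further: wild-type TIM10 isogenic control strain grown at permissive 25 °C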
PfHsp90 set2 = growth inhibition of PfHsp90-expressing yeast, primary screen, antimalarial PfHsp90 inhibitor project, S. cerevisiae, BacTiter-Glo luminescence, single point, set 2 | BacTiter-Glo ATP, 48 h; yeast lacking PDR1 and PDR3 efflux regulators | inhibition, % at 9.4 µM | actives 0.32% (n = 310,000) | AID 504621, 2011;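 active means every replicate shows inhibition above about 80%, whatever the replicate mean, limit read from the data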
NLRP3 yeast inh = NALP3 inflammasome inhibitors in reconstituted yeast, primary screen, luminescence, uHTS; actives 0.39% (n = 330,000); inhibition, % at 10 µM; Yeast reconstituted NLRP3/ASC/caspase-1, beta-gal luminescence, 24 h;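 active means inhibition of 50% or more; inactive means inhibition below 50%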
tim23-1 inh = growth inhibitors of tim23-1 mutant yeast, primary screen, luminescence, uHTS | S. cerevisiae tim23-1 growth, BacTiter-Glo luminescence, 24 h | inhibition, % at 20 µM | actives 1.3% (n = 330,000) | AID 463212, 2010;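 active means growth inhibition of the mutant yeast at or above 50%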;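 further: temperature-sensitive mutant grown at 25 °C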
TIM10 conf = growth inhibitors of wild-type TIM10 yeast, confirmation, counter-screen for tim10-1 synthetic lethality project, single concentration, luminescence, S. cerevisiae. shares compounds with TIM10 inh. S. cerevisiae tim10 strain growth, BacTiter-Glo luminescence, 24 h. inhibition, % at 10 µM. actives 63% (n = 4,600). AID 463215, 2010;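 active means inhibition of yeast growth at or above a set limit in either of two replicates at 10 µM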; further: this counterscreen used the strain with wild-type TIM10
Each line names hits and unclear results; the compound was inactive in the other large screens (follow-up assays come after a bar, where shown). A selection: hits, their analogues and other compounds. The true share with any hit is near 3.7%.

O=C(CC1C(=O)NCCN1Cc1cccc(F)c1)NCCCOc1cccnc1 (stereo not drawn)	none
O=C(CNC(=O)C12CC3CC(CC(C3)C1)C2)OCc1cc(=O)n2cc(Br)ccc2n1	none
COc1cc2c(C(=O)N3CCN(c4ccccc4C)CC3)c(C)oc2cc1Br	TIM10 inh 52.4 | TIM10 conf 35.4
Cc1cccc(NC(=S)N/N=C(\c2ccccc2)C(C)C)c1	TIM10 inh 54.0 | TIM10 conf 40.0
COc1ccc(Cl)cc1NC(=O)C/C(C)=N/NC(=O)COc1ccc(C)cc1	none
S=C(NCc1cccs1)Nc1cc(Cl)cc(Cl)c1	TIM10 inh 47 | TIM10 conf 56
COc1ccc2nc3sc(C(=O)NCCCN4CCc5ccccc5C4)cc3cc2c1	TIM10 inh 49.0 | TIM10 conf 57.0
C=CCNC(=O)/C(C#N)=C/c1ccc(SC)cc1	none
Cc1ccccc1NC(=S)NC(=O)CCc1ccccc1	TIM10 inh 44.2 | TIM10 conf 35.5
CCOc1ccc(N2C(=O)C3ON(c4ccccc4)C(c4cccs4)C3C2=O)cc1 (stereo not drawn)	none
Cc1ccc(NC(=O)N2C3CCCC2CC(NC(=O)C2CC2)C3)cc1 (stereo not drawn)	none
O=C(COC(=O)C1CCN(S(=O)(=O)c2cccc3cccnc23)CC1)c1ccccc1	none
Cc1c(CN2CCC(CO)(CCOc3ccccc3)CC2)[nH]c2c(Cl)cccc12	TIM10 inh 44.2 | TIM10 conf inactive
COc1cccc(C(=O)Nn2c(-c3cccs3)nc3ccccc3c2=O)c1OC	TIM10 inh 41 | TIM10 conf 35
CC(=O)Nc1ccc(NC(=O)C(C)OC(=O)CCSc2ccccc2Cl)cc1 (stereo not drawn)	TIM10 inh 97 | TIM10 conf inactive
CCN(CC)S(=O)(=O)c1cccc(NC2=NCCCCC2)c1	none
CC(C)c1ccc(S(=O)(=O)N2CCN(C(=S)NCc3ccco3)CC2)cc1	TIM10 inh 49.4 | TIM10 conf inactive
CC1(C)CC(=O)C(C2C3=C(CC(C)(C)CC3=O)Oc3ccc4ccccc4c32)C(=O)C1 (stereo not drawn)	none
COc1cc(OC)c(C(=O)Nc2ccc(S(=O)(=O)N3CCCCC3)cc2)cc1OC	none
S=C(NCCc1ccccc1)N/N=C/c1ccc(Cl)cc1	TIM10 inh 40.6 | TIM10 conf 33.4
CCN(CC)c1ccc(/C=N/NC(=S)NCc2ccccc2)c(O)c1	TIM10 inh 40.9 | TIM10 conf inactive
COc1ccc(/C=N/NC(=O)c2nc(-c3ccccc3)cc(-c3ccccc3)n2)cc1	none
O=C(CSc1ncnc2c1nnn2Cc1ccccc1)NC1CCCC1	none
S=c1[nH]nc(-c2cc3ccccc3o2)n1Cc1ccccc1	TIM10 inh 52.4 | TIM10 conf 47.8
COc1ccccc1N1CCN(C(=O)c2ccc([N+](=O)[O-])s2)CC1	TIM10 inh 42.8 | TIM10 conf inactive
COCCNC(=S)N/N=C(\C)c1ccc(O)cc1	none
Cc1ccc(C(=O)COC(=O)CNC(=O)Cc2ccccc2)cc1	none
S=c1[nH]nc(-c2ccc(Cl)cc2Cl)n1Cc1ccccc1	TIM10 inh 55.9 | TIM10 conf inactive
Cc1ccc(C(=O)N2CCc3ccccc3C2)cc1S(=O)(=O)N1CCOCC1	none
CCOc1cc(/C=C2/C(=O)ON=C2C)ccc1OCc1ccc(F)cc1	TIM10 inh 43 | TIM10 conf inactive
O=C1c2ccccc2C(=O)c2cc(NC(=O)C3CC3)ccc21	TIM10 inh 44.1 | TIM10 conf inactive
COc1ccc(C(C(=O)NC2CCCCC2)N(Cc2ccco2)C(=O)c2ccccn2)c(OC)c1 (stereo not drawn)	none
CC(C)(C)C1CCC(=NNC(=S)Nc2cccnc2)CC1 (stereo not drawn)	TIM10 inh 44.2 | TIM10 conf 34.8
CN1CCC(=NNC(=O)CN(c2cccc([N+](=O)[O-])c2)S(=O)(=O)c2ccccc2)CC1	none
COc1ccc(/C=N/Nc2nc(Nc3ccccc3)nc(N3CCCCC3)n2)c(OC)c1	TIM10 inh 41 | TIM10 conf inactive
CN1CCN(C(=O)/C(=C/c2cn(S(=O)(=O)N(C)C)c3ccccc23)NC(=O)c2ccccc2)CC1	none
Cc1ccc(Oc2ccc(-c3nc(N)nc(N)n3)cc2)cc1	TIM10 inh 44.5 | TIM10 conf inactive
Cc1ccc(N(CC(=O)Nc2ccc(F)c(Cl)c2)S(=O)(=O)c2c(C)noc2C)cc1	TIM10 inh 64.5 | TIM10 conf 61.3
CCCS(=O)(=O)c1nc(S(=O)(=O)c2ccc(C)cc2)c(N2CCC(C(N)=O)CC2)s1	none
O=C(NC1CCc2ccccc21)c1cc(COc2ccc(F)cc2Cl)on1 (stereo not drawn)	TIM10 inh 67.9 | TIM10 conf inactive
COc1cccc(NC(=O)Nc2ccc(Cc3ccncc3)cc2)c1	TIM10 inh 43.7 | TIM10 conf inactive
COc1cccc(NC(=O)Nc2cccn(Cc3ccccc3)c2=O)c1	TIM10 inh 43.8 | TIM10 conf 28.0
COc1ccc(/C=C/C(=O)NCCc2c[nH]c3ccccc23)cc1OC	TIM10 inh 53.5 | TIM10 conf inactive
CC(=O)Oc1ccc2ccccc2c1C(NC(=O)Cc1ccccc1)c1ccc(Cl)cc1 (stereo not drawn)	TIM10 inh 40 | TIM10 conf inactive
CCOC(=O)C1C(c2ccc([N+](=O)[O-])cc2)C2C(=O)NN=C2CC1(C)O (stereo not drawn)	none (no result: PfHsp90 set2)
C[n+]1c2n(c3ccccc31)N=C(c1ccc(Cl)cc1)CS2	TIM10 inh 41 | TIM10 conf 44
COc1ccccc1C1Nc2cccc3cccc(c23)N1	none
COc1cc2c(cc1OC)C(C)N(C(=O)c1cccc([N+](=O)[O-])c1)CC2 (stereo not drawn)	none
Cc1ccc(NC(=O)CN(C)C(=O)COc2c(Cl)cc(Cl)c3ccc(C)nc23)cc1	TIM10 inh 40.0 | TIM10 conf inactive
Cc1cccc(-c2n[nH]c(=S)n2Cc2ccccc2)c1	TIM10 inh 41.4 | TIM10 conf inactive
CCc1cccc(NC(=O)c2sc3nc4n(c(=O)c3c2C)CCC4)c1	none
CC1CCN(S(=O)(=O)c2cn(CC(=O)N3CC(C)CC(C)C3)c(=O)c3ccccc23)CC1 (stereo not drawn)	none
O=C(CCc1nnc2ccc(NCc3ccc(F)cc3)nn12)NC1CCCC1	none
CN(CC(=O)Nc1ccccc1Cl)C(=O)COC(=O)c1ccc([N+](=O)[O-])s1	TIM10 inh 47.0 | TIM10 conf 52.4
CCc1ccc(C(=O)NNc2ccc(Cl)cc2)cc1	TIM10 inh 53.3 | TIM10 conf 53.3
Cc1ccc(NC(=O)COC(=O)Cc2cccs2)cc1S(=O)(=O)N1CCOCC1	TIM10 inh 97.4 | TIM10 conf inactive
CCOC(=O)c1sc(Nc2cccc(Cl)c2)nc1C	none

Screens (PubChem BioAssay)
